According to PubChem BioAssay:
A number with no mark means an inactive call. No rule for the calls is given here.

The molecules below were run on Aerobactin synthetase IucA (Klebsiella pneumoniae hvKP1) (assay: Biochemical IucA enzyme inhibition primary screen of the Spectrum library (AID 1346200;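 also: 100% = wells without compound and 0% = wells lacking enzyme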)). Settings: malachite green pyrophosphate, A620, at 8 µM, active compounds read low.

Row | Compound | activity remaining [%]
1 | Nc1nc2ncc(CNc3ccc(C(=O)N[C@@H](CCC(=O)O)C(=O)O)cc3)nc2c(=O)[nH]1 | 91.3
2 | C[C@]12C=CC(=O)C=C1CCC1C2[C@@H](O)C[C@@]2(C)C1CC[C@]2(O)C(=O)COP(=O)(O)O (stereo not given in full) | 117
3 | COC1=CC(=O)C(O)=C/C1=C\C=C\c1ccccc1 | 106
4 | CCN(CC)Cc1ccc(Nc2ccnc3cc(Cl)ccc23)cc1O | 102
5 | CO/N=C(/C(=O)NC1C(=O)N2C(C(=O)OC(C)OC(C)=O)=C(COC(N)=O)CSC12)c1ccco1 (stereo not given) | 114
6 | Cc1ccnc(NS(=O)(=O)c2ccc(N)cc2)n1 | 122
7 | CN1C(CC(=O)c2ccccc2)CCCC1CC(O)c1ccccc1 (stereo not given) | 108
8 | CCOC(N)=O | 107
9 | Nc1cc(C(Cl)=C(Cl)Cl)c(S(N)(=O)=O)cc1S(N)(=O)=O | 104
10 | Cc1cc(NC(=O)C2=C(O)c3ccccc3S(=O)(=O)N2C)no1 | 94.1
11 | Cc1cc(C)nc(NS(=O)(=O)c2ccc(N)cc2)n1 | 111
12 | OC[C@H]1O[C@@H](O[C@H]2[C@H](O)[C@@H](O)[C@@H](O)O[C@@H]2CO)[C@H](O)[C@@H](O)[C@@H]1O | 107
13 | C[C@]12CCC3c4ccc(OS(=O)(=O)O)cc4CCC3C1CC[C@H]2O (stereo not given in full) | 102
14 | C#C[C@]1(O)CCC2C3CCc4cc(O)ccc4C3CC[C@@]21C (stereo not given in full) | 105
15 | CC(=O)N1CCCC1C(=O)O (stereo not given) | 106
